Drawing on PubChem BioAssay, this text covers activity remaining and remaining activity for 40 compounds.

The remaining activity is the signal under treatment as a percentage of the control signal.

Values joined by “and” are separate entries in the source; they are usually repeats but may differ in a detail not shown here. Equal entries are not always repeated. Unmarked numbers belong to inactive results. How the calls were made is not given here.

The first assay deals with Aerobactin synthetase IucA (Klebsiella pneumoniae hvKP1). Description: IucA enzyme inhibition, primary screen, biochemical, Spectrum library (AID 1346200).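 Further: 100% = wells without compound and 0% = wells lacking enzyme.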 The settings on record: malachite green pyrophosphate, A620, at 8 µM, hits give low values.
`O=C1CCc2cc(OCCCCc3nnnn3C3CCCCC3)ccc2N1`: the activity remaining is 117%.

In the case of `Cn1cnc([N+](=O)[O-])c1Sc1ncnc2nc[nH]c12`, the activity remaining was 113%.

For the compound `O=C(c1ccc(F)cc1)C1CCN(CCn2c(=O)[nH]c3ccccc3c2=O)CC1`, the activity remaining is 120%.

For the compound `O=C(c1ccc(OCCN2CCCCC2)cc1)c1c(-c2ccc(O)cc2)sc2cc(O)ccc12`, the activity remaining was 105%.

On to `NC(N)=NC(N)=Nc1ccccc1`, for which the activity remaining is 123%.

As for `COc1cc2nc(N3CCN(C(=O)C4CCCO4)CC3)nc(N)c2cc1OC` (stereo not given), the activity remaining is 119%.

Regarding `CCCCS(=N)(=O)CCC(N)C(=O)O` (stereo not given), the activity remaining was 102%.

On to `N=C(N)SCCN`, for which the activity remaining was 98.6%.

For the compound `O=[N+]([O-])c1cccc2c(Br)[nH]nc12`, the activity remaining was 118%.

Turning to `CC1(C)NC(=O)N(c2ccc([N+](=O)[O-])c(C(F)(F)F)c2)C1=O`, the activity remaining was 124%.

As for `Cc1cn([C@H]2C[C@H](N=[N+]=[N-])[C@@H](CO)O2)c(=O)[nH]c1=O`, the activity remaining was 114%.

`COc1ccc2[nH]cc(CCNC(C)=O)c2c1`: the activity remaining is 111%.

`COc1ccc2c(c1)c(CC(=O)O)c(C)n2C(=O)c1ccc(Cl)cc1`: the activity remaining is 103%.

For the compound `O=C1CC2(CCCC2)CC(=O)N1CCCCN1CCN(c2ncccn2)CC1`, the activity remaining was 118%.

On to `CCN(CC)CCOC(=O)C1(C2CCCCC2)CCCCC1`, for which the activity remaining is 125%.

As to `O=C(CCc1ccc(O)cc1)c1c(O)cc(O)cc1O`, the activity remaining was 105%.

On to `CC(C)Cn1c(=O)n(C)c(=O)c2[nH]cnc21`, for which the activity remaining is 108% and 118%.

In the case of `CCOC(=O)N1CCC(=C2c3ccc(Cl)cc3CCc3cccnc32)CC1`, the activity remaining is 116%.

In the case of `CCCNC(=O)NS(=O)(=O)c1ccc(Cl)cc1`, the activity remaining is 118%.

As for `O=C1N=C(O)CN1/N=C/c1ccc(-c2ccc([N+](=O)[O-])cc2)o1`, the activity remaining was 118%.

`CCN(CC)CC(=O)Nc1c(C)cccc1C`: the activity remaining was 101%.

With `COc1cc2c(c(OC)c1OC)-c1ccc(OC)c(=O)cc1[C@@H](NC(C)=O)CC2`, the activity remaining is 115%.

In the case of `O=c1[nH]cnc2[nH]ncc12`, the activity remaining is 99.3%.

With `Nc1c2c(nc3ccccc13)CCCC2`, the activity remaining is 118%.

On to `CN(C)CCCN1c2ccccc2CCc2ccccc21`, for which the activity remaining is 107%.

In the case of `C[N+](C)(C)CCOC(N)=O`, the activity remaining is 93.2%.

Turning to `CSc1ccc2c(c1)C(N1CCN(C)CC1)Cc1ccccc1S2` (stereo not given), the activity remaining was 103%.

Regarding `Cn1c(=O)c2c(ncn2C)n(C)c1=O`, the activity remaining is 119%.

Turning to `NCCc1ccc(O)c(O)c1`, the activity remaining was 103% and 107%.

For `NCCc1cnc[nH]1`, the activity remaining is 112%.

With `Cc1ccccc1C(OCCN(C)C)c1ccccc1` (stereo not given), the activity remaining was 100%.

Turning to `CN(C)c1ccc(O)c2c1C[C@H]1C[C@H]3[C@H](N(C)C)C(=O)C(C(N)=O)=C(O)[C@@]3(O)C(=O)C1=C2O`, the activity remaining was 105%.

For `CN(C)c1nc(N(C)C)nc(N(C)C)n1`, the activity remaining was 118%.

Regarding `CCCN(CCC)CCc1cccc2c1CC(=O)N2`, the activity remaining is 98.7%.

Take `CCOC(=O)C1=C[C@]2(CC)CCCN3CCc4c(n1c1ccccc41)[C@@H]32`: the activity remaining is 108%.

`CCCCc1oc2ccccc2c1C(=O)c1cc(I)c(OCCN(CC)CC)c(I)c1`: the activity remaining was 123%.

Turning to `O=C(O)c1cc2cc(F)ccc2[nH]1`, the activity remaining was 106%.

With `Cc1ccc(N(CC2=NCCN2)c2cccc(O)c2)cc1`, the activity remaining was 117%.

As to `CCC1(C)CC(=O)NC1=O` (stereo not given), the activity remaining was 123%.

As for `O=c1cc(-c2ccc(O)cc2)oc2cc(O)cc(O)c12`, the activity remaining is 113%.

The subject of the next assay is Aerobactin synthetase IucA (Klebsiella pneumoniae, hypervirulent). Description: biochemical IucA inhibition screen of LOPAC library by absorbance (AID 1346212).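 Further: 100% = no compound wells and 0% = no enzyme wells.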 The settings on record: IucA enzyme assay, absorbance (OD) readout; hits give low values;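 tested at 8 µM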.
Turning to `O=C1CCc2cc(OCCCCc3nnnn3C3CCCCC3)ccc2N1`, the remaining activity was 113%.

As for `Cn1cnc([N+](=O)[O-])c1Sc1ncnc2nc[nH]c12`, the remaining activity was 121%.

Consider `O=C(c1ccc(F)cc1)C1CCN(CCn2c(=O)[nH]c3ccccc3c2=O)CC1`, for which the remaining activity was 73.1%.

For `O=C(c1ccc(OCCN2CCCCC2)cc1)c1c(-c2ccc(O)cc2)sc2cc(O)ccc12`, the remaining activity was 92%.

As to `NC(N)=NC(N)=Nc1ccccc1`, the remaining activity is 101%.

For the compound `COc1cc2nc(N3CCN(C(=O)C4CCCO4)CC3)nc(N)c2cc1OC` (stereo not given), the remaining activity is 102%.

For `CCCCS(=N)(=O)CCC(N)C(=O)O` (stereo not given), the remaining activity is 84.7%.

Turning to `N=C(N)SCCN`, the remaining activity is 109%.

`O=[N+]([O-])c1cccc2c(Br)[nH]nc12`: the remaining activity was 110%.

For `CC1(C)NC(=O)N(c2ccc([N+](=O)[O-])c(C(F)(F)F)c2)C1=O`, the remaining activity was 98.2%.

Take `Cc1cn([C@H]2C[C@H](N=[N+]=[N-])[C@@H](CO)O2)c(=O)[nH]c1=O`: the remaining activity is 117%.

For the compound `COc1ccc2[nH]cc(CCNC(C)=O)c2c1`, the remaining activity is 118%.

For the compound `COc1ccc2c(c1)c(CC(=O)O)c(C)n2C(=O)c1ccc(Cl)cc1`, the remaining activity was 92%.

Turning to `O=C1CC2(CCCC2)CC(=O)N1CCCCN1CCN(c2ncccn2)CC1`, the remaining activity was 111%.

Turning to `CCN(CC)CCOC(=O)C1(C2CCCCC2)CCCCC1`, the remaining activity was 92.7%.

`O=C(CCc1ccc(O)cc1)c1c(O)cc(O)cc1O`: the remaining activity was 79.2%.

With `CC(C)Cn1c(=O)n(C)c(=O)c2[nH]cnc21`, the remaining activity was 108%.

In the case of `CCOC(=O)N1CCC(=C2c3ccc(Cl)cc3CCc3cccnc32)CC1`, the remaining activity was 112%.

Turning to `CCCNC(=O)NS(=O)(=O)c1ccc(Cl)cc1`, the remaining activity was 103%.

Turning to `O=C1N=C(O)CN1/N=C/c1ccc(-c2ccc([N+](=O)[O-])cc2)o1`, the remaining activity was 100%.

Regarding `CCN(CC)CC(=O)Nc1c(C)cccc1C`, the remaining activity was 109%.

In the case of `COc1cc2c(c(OC)c1OC)-c1ccc(OC)c(=O)cc1[C@@H](NC(C)=O)CC2`, the remaining activity was 112%.

Take `O=c1[nH]cnc2[nH]ncc12`: the remaining activity was 110%.

Take `Nc1c2c(nc3ccccc13)CCCC2`: the remaining activity was 119%.

Turning to `CN(C)CCCN1c2ccccc2CCc2ccccc21`, the remaining activity is 90.4%.

For the compound `C[N+](C)(C)CCOC(N)=O`, the remaining activity is 119%.

`CSc1ccc2c(c1)C(N1CCN(C)CC1)Cc1ccccc1S2` (stereo not given): the remaining activity is 114%.

For `Cn1c(=O)c2c(ncn2C)n(C)c1=O`, the remaining activity is 113%.

Turning to `NCCc1ccc(O)c(O)c1`, the remaining activity is 104%.

`NCCc1cnc[nH]1`: the remaining activity is 112%.

On to `Cc1ccccc1C(OCCN(C)C)c1ccccc1` (stereo not given), for which the remaining activity is 117%.

With `CN(C)c1ccc(O)c2c1C[C@H]1C[C@H]3[C@H](N(C)C)C(=O)C(C(N)=O)=C(O)[C@@]3(O)C(=O)C1=C2O`, the remaining activity is 110%.

With `CN(C)c1nc(N(C)C)nc(N(C)C)n1`, the remaining activity was 120%.

As to `CCCN(CCC)CCc1cccc2c1CC(=O)N2`, the remaining activity is 80.8%.

With `CCOC(=O)C1=C[C@]2(CC)CCCN3CCc4c(n1c1ccccc41)[C@@H]32`, the remaining activity was 100%.

In the case of `CCCCc1oc2ccccc2c1C(=O)c1cc(I)c(OCCN(CC)CC)c(I)c1`, the remaining activity is 101%.

Consider `O=C(O)c1cc2cc(F)ccc2[nH]1`, for which the remaining activity is 86.3%.

For `Cc1ccc(N(CC2=NCCN2)c2cccc(O)c2)cc1`, the remaining activity is 92.9%.

In the case of `CCC1(C)CC(=O)NC1=O` (stereo not given), the remaining activity is 85.2%.

Turning to `O=c1cc(-c2ccc(O)cc2)oc2cc(O)cc(O)c12`, the remaining activity is 107%.
